Reference: the supplement of paper PMC8728848
Shown is part of a subset that was picked to be rich in the strongest signals.

What was measured:
Test in all cases: glycan array binding signal (z-score within array); higher = stronger binding
Conditions in all cases: glycan notation: IUPAC condensed, linker removed
[1] = biological target: Fuc(a1-2)Gal(b1-3)GalNAc(b1-3)Gal
Method in brief: (§1)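 Columns mapping to the same glycan were averaged after glycan names were converted to IUPAC-condensed notation. The data come from 3228 arrays in the Consortium for Functional Glycomics database, limited to those with an available protein sequence. Binding is reported as a within-array Z-score averaged across arrays of one protein sequence and across linkers.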

[2] = biological target: Fuc(a1-2)Gal(b1-4)GlcNAc(b1-2)Man(a1-3)[Fuc(a1-2)Gal(b1-4)GlcNAc(b1-2)Man(a1-6)]Man(b1-4)GlcNAc(b1-4)GlcNAc
Method in brief: as §1

[3] = biological target: Fuc(a1-2)Gal(b1-4)[Fuc(a1-3)]GlcNAc
Method in brief: as §1

[4] = biological target: Fuc(a1-2)[GalNAc(a1-3)]Gal(b1-3)GlcNAc(b1-2)Man(a1-3)[Fuc(a1-2)[GalNAc(a1-3)]Gal(b1-3)GlcNAc(b1-2)Man(a1-6)]Man(b1-4)GlcNAc(b1-4)GlcNAc
Method in brief: as §1

[5] = biological target: Fuc(a1-2)[GalNAc(a1-3)]Gal(b1-4)Glc
Method in brief: as §1

[6] = biological target: Fuc(a1-3)[Gal(b1-4)]Glc6S
Method in brief: as §1

[7] = biological target: Fuc(a1-3)[Gal(b1-4)]GlcNAc(b1-4)Gal(b1-4)[Fuc(a1-3)]GlcNAc(b1-4)Gal(b1-4)[Fuc(a1-3)]GlcNAc
Method in brief: as §1

[8] = biological target: Fuc(a1-3)[Gal3S(b1-4)]Glc6S
Method in brief: as §1

[9] = biological target: Fuc(a1-3)[Gal3S(b1-4)]GlcNAc
Method in brief: as §1

[10] = biological target: Gal(b1-3)GalNAc(a1-3)[Fuc(a1-2)]Gal(b1-4)Glc
Method in brief: as §1

[11] = biological target: Gal(b1-3)[Fuc(a1-4)]GlcNAc
Method in brief: as §1

[12] = biological target: Gal(b1-3)[Fuc(a1-4)]GlcNAc(b1-2)Man(a1-3)[Gal(b1-3)[Fuc(a1-4)]GlcNAc(b1-2)Man(a1-6)]Man(b1-4)GlcNAc(b1-4)GlcNAc
Method in brief: as §1

[13] = biological target: Gal(b1-4)GlcNAc(b1-3)Gal(b1-3)GlcNAc
Method in brief: as §1

Gal3S4S(b1-4)GlcNAc = biological target: Gal3S4S(b1-4)GlcNAc
Method in brief: as §1

GalNAc(b1-4)GlcNAc = biological target: GalNAc(b1-4)GlcNAc
Method in brief: as §1

[14] = biological target: GlcNAc(a1-4)Gal(b1-3)GlcNAc
Method in brief: as §1

[15] = biological target: GlcNAc(a1-4)Gal(b1-4)GalNAc
Method in brief: as §1

[16] = biological target: GlcNAc(a1-4)Gal(b1-4)GlcNAc(b1-3)Gal(b1-4)Glc
Method in brief: as §1

[17] = biological target: GlcNAc(a1-4)Gal(b1-4)GlcNAc(b1-3)Gal(b1-4)[Fuc(a1-3)]GlcNAc(b1-3)Gal(b1-4)[Fuc(a1-3)]GlcNAc
Method in brief: as §1

GlcNAc(b1-4)GlcNAc = biological target: GlcNAc(b1-4)GlcNAc
Method in brief: as §1

[18] = biological target: Man(a1-2)Man(a1-2)Man(a1-6)[Man(a1-3)]Man
Method in brief: as §1

[19] = biological target: Man(a1-2)Man(a1-3)[Man(a1-2)Man(a1-6)]Man
Method in brief: as §1

[20] = biological target: Man(a1-2)Man(a1-3)[Man(a1-2)Man(a1-6)]Man(a1-6)[Man(a1-2)Man(a1-2)Man(a1-3)]Man
Method in brief: as §1

[21] = biological target: Neu5Ac(a2-3)Gal(b1-4)GlcNAc(b1-2)Man(a1-3)[Neu5Ac(a2-6)Gal(b1-4)GlcNAc(b1-2)Man(a1-6)]Man(b1-4)GlcNAc(b1-4)GlcNAc
Method in brief: as §1

[22] = biological target: Neu5Ac(a2-3)Gal(b1-4)GlcNAc(b1-6)[Neu5Ac(a2-3)Gal(b1-3)]GalNAc
Method in brief: as §1

[23] = biological target: Neu5Ac(a2-3)Gal(b1-4)[Fuc(a1-3)]GlcNAc(b1-3)Gal
Method in brief: as §1

[24] = biological target: Neu5Ac(a2-3)Gal(b1-4)[Fuc(a1-3)]GlcNAc(b1-3)Gal(b1-4)GlcNAc
Method in brief: as §1

[25] = biological target: Neu5Ac(a2-3)GalNAc(b1-4)GlcNAc
Method in brief: as §1

[26] = biological target: Neu5Ac(a2-3)[GalNAc(b1-4)]Gal(b1-4)Glc
Method in brief: as §1

Neu5Ac(a2-6)Gal(b1-4)Glc = biological target: Neu5Ac(a2-6)Gal(b1-4)Glc
Method in brief: as §1

[27] = biological target: Neu5Ac(a2-6)Gal(b1-4)GlcNAc(b1-2)Man(a1-3)Man(b1-4)GlcNAc(b1-4)GlcNAc
Method in brief: as §1

[28] = biological target: Neu5Ac(a2-6)Gal(b1-4)GlcNAc(b1-2)Man(a1-3)[GlcNAc(b1-2)Man(a1-6)]Man(b1-4)GlcNAc(b1-4)GlcNAc
Method in brief: as §1

B1: Neuropilin-2 (Homo sapiens), O60462 (protein)
chain: MDMFPLTWVFLALYFSRHQVRGQPDPPCGGRLNSKDAGYITSPGYPQDYPSHQNCEWIVYAPEPNQKIVLNFNPHFEIEKHDCKYDFIEIRDGDSESADLLGKHCGNIAPPTIISSGSMLYIKFTSDYARQGAGFSLRYEIFKTGSEDCSKNFTSPNGTIESPGFPEKYPHNLDCTFTILAKPKMEIILQFLIFDLEHDPLQVGEGDCKYDWLDIWDGIPHVGPLIGKYCGTKTPSELRSSTGILSLTFHTDMAVAKDGFSARYYLVHQEPLENFQCNVPLGMESGRIANEQISASSTYSDGRWTPQQSRLHGDDNGWTPNLDSNKEYLQVDLRFLTMLTAIATQGAISRETQNGYYVKSYKLEVSTNGEDWMVYRHGKNHKVFQANNDATEVVLNKLHAPLLTRFVRIRPQTWHSGIALRLELFGCRVTDAPCSNMLGMLSGLIADSQISASSTQEYLWSPSAARLVSSRSGWFPRIPQAQPGEEWLQVDLGTPKTVKGVIIQGARGGDSITAVEARAFVRKFKVSYSLNGKDWEYIQDPRTQQPKLFEGNMHYDTPDIRRFDPIPAQYVRVYPERWSPAGIGMRLEVLGCDWTDSKPTVETLGPTVKSEETTTPYPTEEEATECGENCSFEDDKDLQLPSGFNCNFDFLEEPCGWMYDHAKWLRTTWASSSSPNDRTFPDDRNFLRLQSDSQREGQYARLISPPVHLPRSPVCMEFQYQATGGRGVALQVVREASQESKLLWVIREDQGGEWKHGRIILPSYDMEYQIVFEGVIGKGRSGEIAIDDIRISTDVPLENCMEPISAFAGENFKVDIPEIHEREGYEDEIDDEYEVDWSNSSSATSGSGAPSTDKEKSWLYTLDPILITIIAMSSLGVLLGATCAGLLLYCTCSYSGLSSRSCTTLENYNFELYDGLKHKVKMNHQKCCSEA
[1]
  glycan array binding signal (z-score): 1.26
[2]
  glycan array binding signal (z-score): 3.21
[3]
  glycan array binding signal (z-score): 0.117
[4]
  glycan array binding signal (z-score): -0.324
[5]
  glycan array binding signal (z-score): -0.637
[6]
  glycan array binding signal (z-score): 0.81
[7]
  glycan array binding signal (z-score): -0.508
[8]
  glycan array binding signal (z-score): 6.67
[9]
  glycan array binding signal (z-score): 0.282
[10]
  glycan array binding signal (z-score): -0.835
[11]
  glycan array binding signal (z-score): 0.255
[12]
  glycan array binding signal (z-score): 5.64
[13]
  glycan array binding signal (z-score): -0.249
Gal3S4S(b1-4)GlcNAc
  glycan array binding signal (z-score): -0.032
GalNAc(b1-4)GlcNAc
  glycan array binding signal (z-score): -0.284
[14]
  glycan array binding signal (z-score): 1.66
[15]
  glycan array binding signal (z-score): 6.59
[16]
  glycan array binding signal (z-score): 1.04
[17]
  glycan array binding signal (z-score): 10.4
GlcNAc(b1-4)GlcNAc
  glycan array binding signal (z-score): -0.129
[18]
  glycan array binding signal (z-score): -0.323
[19]
  glycan array binding signal (z-score): -0.496
[20]
  glycan array binding signal (z-score): -0.552
[21]
  glycan array binding signal (z-score): -0.501
[22]
  glycan array binding signal (z-score): -0.664
[23]
  glycan array binding signal (z-score): -0.587
[24]
  glycan array binding signal (z-score): 3.79
[25]
  glycan array binding signal (z-score): 0.369
[26]
  glycan array binding signal (z-score): -0.339
Neu5Ac(a2-6)Gal(b1-4)Glc
  glycan array binding signal (z-score): 0.038
[27]
  glycan array binding signal (z-score): -0.201
[28]
  glycan array binding signal (z-score): -0.609
